The values that follow come from PubChem BioAssay (NCI).

This is part of a sample that, as a whole, favours compounds with a hit. Of some 83,000 tested, about 20% had one in any assay.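 Interpretation: 100, growth as untreated; towards 0, rising growth inhibition; 0, no net growth; 0 to -100, cell death. Compounds scoring below 10 were considered active.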 Active and inactive are the calls of the source.

The test system of the assay is MDA-MB-468 breast. Put plainly: NCI-60 one-dose screen, 48 h (100 = growth as untreated, 0 = no growth, -100 = all killed). The following applies: 10 µM unless noted.
`OCC1OC(n2ccc3c(NO)ncnc32)C(O)C1O` (stereo not given): the growth is -88.8% (active).

For `Clc1ccc(Nc2nc(Nc3ccccc3)nc(Nc3ccc(-c4cc(-c5ccc(Cl)cc5)on4)cc3)n2)cc1`, the growth is 93.4% (inactive).

`CC1(C)COC(=S)N1`: the growth is 99.5% (inactive).

With `O=C1CCc2c(sc3[nH]c(=S)n(Cc4ccccc4)c(=O)c23)C1`, the growth is -3.67% (active).

With `COc1ccc(C2C3=C(COC3=O)N(CCO)c3cc(OC)c(OC)cc32)cc1` (stereo not given), the growth was 110% (inactive).

As to `COc1cc(/C=C(/C)C[N+](=O)[O-])ccc1O`, the growth is 57.9% (inactive).

Consider `CCc1ccc(NC(=O)N[C@@H](Cc2cc(F)cc(F)c2)C(=O)N[C@@H]2C(=O)N3CCC[C@H]3C(=O)N3CCO[C@H](C)[C@H]3C(=O)N[C@@H](CO)C(=O)N3C[C@H](C)C[C@H]3C(=O)O[C@H]2C)c(F)c1`, for which the growth is -7.66% (active).

As to `Cc1nn(-c2ccccc2)c2ncnc(N/N=C/c3cccc(O)c3)c12`, the growth is -0.147% (active).

In the case of `C[C@]1(CO)C[C@@H](O)C[C@]2(C)[C@@H]1CC[C@@]13C[C@@H]4[C@@H](C[C@H]12)[C@]4(C)C3`, the growth is 113% (inactive).

For the compound `CC(=O)c1ccc(Nc2nc(SCC(C)C)nc(-c3ccc(F)cc3)c2C#N)cc1`, the growth is 118% (inactive).

In the case of `CCOC(=O)C(COS(C)(=O)=O)(COS(C)(=O)=O)C(=O)OCC`, the growth is 122% (inactive).

Turning to `CCCCCCCCCCN1CC2CCCCC2C1` (stereo not given), the growth was 54.7% (inactive).

Consider `COc1ccc(-c2cn3c(C(=O)Nc4ccccc4Cl)c(-c4ccccc4)c4c3n2CCCC4)cc1`, for which the growth was 84.1% (inactive).

On to `Nc1nc(N)c2c(n1)NC(c1ccc(C(F)(F)F)cc1)CC(c1ccc(Nc3nc(NCCO)nc(N4CCOCC4)n3)cc1)=N2` (stereo not given), for which the growth was 68.3% (inactive).

In the case of `CC(=O)Oc1c(Cl)cccc1-c1ccccc1`, the growth was 100% (inactive).

For the compound `COc1cc2cn3c4ccc(O)cc4nc(N)c3c2cc1OC`, the growth is -32.3% (active).

Consider `O=C1CCC(N2C(=O)c3cccc(NCCCC4CCN(CCNC(=O)c5cc6c(o5)C(=O)c5ccccc5C6=O)CC4)c3C2=O)C(=O)N1` (stereo not given), for which the growth was -73.9% (active).

For the compound `CC(=O)c1cccc(NS(=O)(=O)c2ccc(C)cc2)c1`, the growth was 77.3% (inactive).

For `NCCCOc1cc2ccccc2cc1C(=O)Nc1ccc(Cl)cc1OC(=O)c1cc2ccccc2cc1OCCCN`, the growth is -86% (active).

In the case of `CCN(CC)c1ccc(/C=C/C2=[N+](C)c3ccccc3C2(C)C)cc1`, the growth is 20.4% (inactive).

`CCOc1ccccc1Cn1ccnc1CCc1c(Cl)c(O)cc(O)c1C(=O)OC`: the growth was 106% (inactive).

Consider `O=C(Nc1ccc(Cl)c(Cl)c1)Nc1ccc(Cl)c([N+](=O)[O-])c1`, for which the growth was -19% (active).

As for `C#Cc1nc(C2=C(C)C(O)CC2)cs1` (stereo not given), the growth is -91.7% (active).

Consider `CC(=O)n1c(/C(C#N)=C/c2ccc(N(C)C)cc2)cc2ccccc21`, for which the growth is 14.2% (inactive).

Regarding `NNC(=O)c1nc(N)n(-c2ccc(S(N)(=O)=O)cc2)n1`, the growth is 108% (inactive).

Take `O=c1cc(-c2ccccc2)[nH]n1-c1nc2ccccc2[nH]1`: the growth was 66.2% (inactive).

`CSc1nnc(-c2cc3c([nH]c4ccccc43)c(-c3cccc(O)c3)n2)n1-c1ccccc1`: the growth is 33.4% (inactive).

Take `Nc1c(C(=O)Nc2ccccc2C(F)(F)F)sc2nc3c(cc12)CCC3`: the growth was 104% (inactive).

For the compound `C=C(CN1CC=CCC1)[C@@H]1CC[C@]2(COC(C)=O)CC[C@]3(C)[C@H](CC[C@@H]4[C@@]5(C)CC[C@H](O)C(C)(C)[C@@H]5CC[C@]43C)[C@@H]12`, the growth is 95% (inactive).

In the case of `c1csc(-c2[nH]nc3c2CCc2ccccc2-3)c1`, the growth was -18.7% (active).

On to `Oc1ccc(Cl)cc1-c1cc(-c2ccccc2Cl)[nH]n1`, for which the growth is 3.92% (active).

As for `CCCCCCN(C)Cc1ccc(OCCOc2ccc(CN(C)CCCCCC)cc2)cc1`, the growth was -59.9% (active).

Regarding `C=CC(=O)N[C@@H](/C=C/C(=O)OCC)Cc1ccc(-c2cc(Cl)cc(Cl)c2)cc1`, the growth is 1.83% (active).

As for `Cc1nc2ccccc2c(/C=C/c2ccc(Cl)cc2)c1C(=O)/C=C/c1ccc(C(F)(F)F)cc1`, the growth was -65.8% (active).

As for `O=C(NCCN1CCOCC1)c1cncnc1Nc1ccc2c(ccn2Cc2ccccn2)c1`, the growth is 98% (inactive).

As for `CCCCCCCCCCCCCCNCc1ccccc1`, the growth was -29.3% (active).

For the compound `CCOC(=O)c1cccnc1Nc1ccc(NC(=O)Nc2ccc(Cl)c(C(F)(F)F)c2)cc1`, the growth was 21.3% (inactive).

For the compound `Cc1ccc(NC(C(=O)c2ccccc2)c2ccccc2)cc1` (stereo not given), the growth is 8.06% (active).

On to `Cc1nc2ccc(-n3ncc(C(=O)c4cc5ccccc5[nH]4)c3N)cc2[nH]1`, for which the growth was 68.2% (inactive).

`C=C1C(=O)O[C@H]2[C@H]1CC/C(CNC(=O)/C=C/c1ccccc1)=C\CC[C@@]1(C)O[C@@H]21`: the growth was -30.2% (active).
